The values that follow come from PubChem BioAssay AID778 (Sanford-Burnham Center for Chemical Genomics, 2007).

In all, about 96,000 compounds went through this assay and about 20,000 (21%) were called active.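 The calls were made as follows: active = CYP2C19 inhibition above a set limit at 5 µM in the primary screen (cut at about 50% in these data); inactive = the rest.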 These entries were drawn from the full list.

In this assay the target is Cytochrome P450 2C19 (Homo sapiens) (UniProt P33261). Description: blockers of cytochrome P450 2C19 activity – biochemical, luminescence, ADME assay, primary screen (AID 778).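 Also: plate controls were negative control wells for no effect and 2.5 mM tranylcypromine positive control for full effect.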 The following applies: CYP2C19 Supersomes, luciferin-H EGE luminescence, 30 min; at 5 µM; hits give high values.
Cytochrome P450 2C19 (Homo sapiens), sequence (P33261 whole entry, looked up): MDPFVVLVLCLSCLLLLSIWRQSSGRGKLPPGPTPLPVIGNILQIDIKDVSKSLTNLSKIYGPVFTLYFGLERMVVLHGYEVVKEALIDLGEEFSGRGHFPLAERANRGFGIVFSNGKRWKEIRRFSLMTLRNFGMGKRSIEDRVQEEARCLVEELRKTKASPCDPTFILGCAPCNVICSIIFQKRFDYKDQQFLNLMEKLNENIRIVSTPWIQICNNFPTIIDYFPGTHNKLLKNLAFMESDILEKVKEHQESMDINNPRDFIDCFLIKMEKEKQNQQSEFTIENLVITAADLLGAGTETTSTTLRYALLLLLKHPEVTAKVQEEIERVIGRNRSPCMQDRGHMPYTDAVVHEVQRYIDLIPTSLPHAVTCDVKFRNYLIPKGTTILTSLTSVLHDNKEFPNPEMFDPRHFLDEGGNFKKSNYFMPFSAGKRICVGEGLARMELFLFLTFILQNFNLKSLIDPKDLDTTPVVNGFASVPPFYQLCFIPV
On to `CCc1nc(C)ccc1OCC(=O)N(CC)CC`, for which the inhibition (as a rule, the change of the read-out against control, counted positive when it falls) is 0.2% (inactive).

For `Cc1cccc(NC(=O)CSC(N)=O)c1C`, the inhibition is 17.7% (inactive). For `O=C(/C=C/c1ccco1)Nc1ccc(Oc2ccccc2)cc1` the value was 8.4% (inactive). For `COc1cc(C(=O)OC(C)C(=O)NCC2CCCCC2)cc(NC(=O)c2ccco2)c1OC` (stereo unspecified) the value was 38.3% (inactive). For `Cc1cc2cc3c(cc2nc1SCC(=O)Nc1c(C)cccc1C)CCC3` the value was 15.7% (inactive); for `Cc1cc(NC(=O)COc2ccc(Cl)cc2Cl)n(CCC#N)n1`, 99.1% (active). As to `Cc1ccc(NC(=S)NC(NC(=O)Cc2cccc3ccccc23)C(Cl)(Cl)Cl)cc1` (stereo unspecified), the inhibition was 49.5% (inactive). For `Cc1cccc(NC(=O)C2CCCN2S(=O)(=O)c2ccc(F)cc2)c1C` (stereo unspecified) the value was 16.2% (inactive); for `Cc1nnc(SCc2cc(=O)[nH]c(N3CCN(Cc4ccccc4)CC3)n2)s1`, 50.4% (active); for `COc1ccc(N2C(=O)CCC(C(=O)Nc3ccccn3)C2c2ccc(OC)c(OC)c2)cc1` (stereo unspecified), 28.2% (inactive). For `O=C1COc2ccc(NC(=O)N3CCN(c4ccc(F)cc4)CC3)cc2N1` the value was 8% (inactive); for `COc1cccc(N(CC(=O)N2CCc3ccccc3C2)S(C)(=O)=O)c1`, 31.3% (inactive).

For the compound `O=C(CNC(=O)c1ccccc1)NCC(=O)OCc1ccc(Cl)cc1`, the inhibition is 7.3% (inactive).

Turning to `COc1cc(C(=O)N2CCN(C/C=C/c3ccccc3)CC2)cc(OC)c1C`, the inhibition is 68.8% (active). On to `CC(=O)NNc1cc(=O)c2c(=O)n(C)c(=O)n(C)c2[nH]1`, for which the inhibition is -1.8% (inactive).

As for `Nc1ccc(SCCN2C(=O)c3ccccc3C2=O)cc1`, the inhibition was 94.6% (active). For `CCOc1cc(/C=N/n2cnnc2)c(Br)cc1O` the value was 5.4% (inactive); for `COCCNC(=O)COc1ccc(C)c(C)c1`, -3.5% (inactive). For `CC(C)(C)Cc1nnc(NC(=O)c2cc(-c3ccccc3)nc3ccccc23)s1` the value was 11.9% (inactive); for `Cc1cc(C(=O)OCC(=O)Nc2ccc(F)c(F)c2)c(C)o1`, 95% (active); for `Cc1nc(SCC(=O)Nc2cc(C)on2)c2c(C)c(C)sc2n1`, 9.2% (inactive). Turning to `Cc1ccc(SCC(=O)Nc2ncc(C)s2)cc1`, the inhibition was 49.5% (inactive). For `O=P(O)(CP(=O)(c1ccccc1)c1ccccc1)c1ccccc1` the value was -1.3% (inactive); for `O=C(/C=C/c1ccc(Cl)cc1Cl)c1cccnc1`, 62.6% (active); for `CCOC(=O)CSC1=C(C#N)C(c2ccco2)C(C(=O)OCc2ccccc2)=C(C)N1` (stereo unspecified), 72.5% (active). For `CCOC(=O)N1CCC(NC(=O)COc2cc(=O)n(C)c3ccccc23)CC1` the value was -16.3% (inactive). For `CN1CCN(C(=O)C2C3C=CC(C3)C2C(=O)O)CC1` (stereo unspecified) the value was 33.8% (inactive). On to `Cc1cccc(-n2c(O)c(C=Nc3ccccc3N)c(=O)[nH]c2=O)c1`, for which the inhibition is -2.2% (inactive). Turning to `O=[N+]([O-])c1cccc(-c2nnc3c4ccccc4c4ccccc4n23)c1`, the inhibition is 5% (inactive). For `Cc1ccccc1NC(=S)Nc1cccc([N+](=O)[O-])c1` the value was 46.2% (inactive); for `CC1(C)Cc2nc3sc4c(SCC(=O)NC(c5ccccc5)c5ccccc5)ncnc4c3cc2CO1`, 15.3% (inactive); for `CC(C)(C)Oc1ncc(Br)c(OC(C)(C)C)n1`, -12.1% (inactive). Regarding `CCOC(=O)c1nnn(-c2nc(OC)nc(N(C)C)n2)c1-c1ccccc1`, the inhibition was 27.7% (inactive). For `CCN(Cc1cc2cc(C)ccc2[nH]c1=O)S(=O)(=O)c1ccccc1` the value was 31.8% (inactive); for `COCC(C)NC(=O)c1ccc(-n2nc(C(F)(F)F)cc2-c2cccs2)cc1` (stereo unspecified), 12.4% (inactive); for `CC(Sc1nc2ccccc2c(=O)n1Cc1ccco1)C(=O)c1ccccc1` (stereo unspecified), 74.1% (active). For `COc1cccc(-c2cnc(OC(C)(C)C)nc2OC(C)(C)C)c1` the value was 9.2% (inactive); for `O=C(CSc1nnc(-c2cccnc2)n1Cc1ccco1)c1ccc(Cl)cc1`, 27.8% (inactive); for `O=C(NCCN1CCOCC1)c1c(F)c(F)c(F)c(F)c1F`, -10.6% (inactive). For `CCOC(=O)C1(S(=O)(=O)c2ccc(Cl)cc2)CCN(Cc2ccccc2)CC1` the value was 42.5% (inactive); for `CCn1c(C)nc2c1C(=O)c1ccccc1C2=O`, -8.5% (inactive); for `NC(N)=N/N=C/c1ccc(OCc2ccc(Cl)cc2Cl)cc1`, -10.2% (inactive). As to `CCCn1nnnc1NC(=O)COc1ccc(Cl)cc1C`, the inhibition was 70.2% (active). Consider `CCC1(C)Cc2c(sc3nnn(CC(=O)Nc4ccc(Cl)cc4)c(=O)c23)CO1` (stereo unspecified), for which the inhibition was 22.1% (inactive). For `O=c1c2ccccc2c(-c2ccc(Br)cc2)nn1Cc1ccccc1` the value was 33% (inactive); for `Cc1ccccc1CSCC(=O)NC(=O)NC(C)(C)C`, 56% (active); for `CC(C)c1nc2ccc(C(=O)O)cc2[nH]1`, 12.1% (inactive). `Cc1cc(C(=O)CC#N)c(C)n1CC(F)(F)F`: the inhibition was 17% (inactive).

With `COc1ccc(-c2nc(CS(=O)CC(=O)NCc3cccnc3)c(C)o2)cc1OC` (stereo unspecified), the inhibition is 24.2% (inactive).

For `Cc1cc2c(cc1C)NC(c1ccccn1)C1=C(CC(C)(C)CC1=O)N2` (stereo unspecified), the inhibition was 1.3% (inactive). For `COCCNC(=O)c1onc(CSc2cccc(C)c2)c1C(=O)O` the value was 39.1% (inactive); for `CCCn1c(C(O)c2cc(OC)ccc2OC)nc2ccccc21` (stereo unspecified), 74.3% (active). Turning to `CC(=O)c1ccc(NC(=O)N[C@@H](Cc2ccccc2)C(=O)O)cc1`, the inhibition was 28.5% (inactive). Regarding `COc1cccc(NC(=O)C2c3cc(OC)c(OC)cc3C(=O)N(C)C2c2cccnc2)c1` (stereo unspecified), the inhibition was 50.1% (active). For `O=C(Nc1ccccc1C(F)(F)F)c1cc(-c2ccc(O)cc2)on1` the value was 6.8% (inactive).

On to `CCOc1ccc(C(=O)Nc2ccncc2)cc1`, for which the inhibition was 97.9% (active). With `C=CCSC1=C(C#N)C(c2cc(Br)c(O)c(OC)c2)CC(=O)N1` (stereo unspecified), the inhibition is 67.5% (active). For `COc1ccc(CNC2CCCCC2)cc1`, the inhibition was 69.4% (active). Consider `Cc1ccc(-c2csc(NC(=O)c3cccs3)n2)cc1`, for which the inhibition is -2.3% (inactive). For `CCS(=O)(=O)c1ccc2oc(SCC(=O)N3c4ccccc4CC3C)nc2c1` (stereo unspecified) the value was -8.1% (inactive). Take `O=C(c1cc(-c2cccs2)on1)N1CCCCC1`: the inhibition is 14.3% (inactive). Turning to `O=C(Nc1ccc2c(c1)OCCO2)c1cnccn1`, the inhibition is 14.5% (inactive).

Regarding `CCn1c(SCCC(C)C)nnc1-c1c[nH]c2ccccc12`, the inhibition was 88.7% (active).

On to `CC(=O)c1cccc(NC(=O)Nc2ccc(C)cc2)c1`, for which the inhibition is -13.3% (inactive). For `COc1ccc2nc(N3CCCC(O)C3)c(C#N)cc2c1` (stereo unspecified) the value was 42.8% (inactive); for `COC(=O)c1ccc(NC(=O)c2ccco2)cc1`, 53.1% (active). For `Cc1cc(C(F)(F)F)nn1-c1nc(-c2ccco2)cc(C(F)(F)F)n1` the value was 2.2% (inactive); for `COc1cc(C(=O)N(Cc2ccc(N(C)C)cc2)C2CCS(=O)(=O)C2)cc(OC)c1OC` (stereo unspecified), 19% (inactive); for `Cn1nc(C(F)(F)F)c2cc(NC(=O)OCC(C)(C)C)sc21`, 34.6% (inactive). For the compound `Cn1c(=O)c2[nH]c(NCC3CCCO3)nc2n(-c2ccccc2)c1=O` (stereo unspecified), the inhibition is -1% (inactive). With `CCNS(=O)(=O)c1ccc(NC(=O)Nc2cccc(C(F)(F)F)c2)cc1`, the inhibition was 1.1% (inactive).
